Shown are actives, neighbours in structure and some others; about 2.1% of the full set was active somewhere.
ARNT-TACC3 inh: disruptors of ARNT/TACC3 protein interaction, primary screen, biochemical, AlphaScreen, single concentration | Transforming acidic coiled-coil-containing protein 3 (Homo sapiens), Q9Y6A5 | 390,000 compounds, 0.66% hits | inhibition, % at 9.99 µM | AID 623870, 2012 | AlphaScreen His-ARNT PAS-B/GST-TACC3 binding, luminescence; TACC3 fragment carries E629A point mutation;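 active = mean inhibition of replicates at least 50% and at least half of replicates each reaching 50%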
CASP6 VEID inh: human caspase-6 inhibitors, primary screen, biochemical, VEID-R110 fluorescence, single point, set 2. P55212. purified caspase-6, Z-VEID-R110 cleavage fluorescence. inhibition, % at 12.5 µM. 350,000 compounds, 0.53% hits;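 active = mean inhibition across replicates at least about 35%, with every replicate also reaching that limit, limit read from the data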
Target sequence (P55212 24-179 limits assumed): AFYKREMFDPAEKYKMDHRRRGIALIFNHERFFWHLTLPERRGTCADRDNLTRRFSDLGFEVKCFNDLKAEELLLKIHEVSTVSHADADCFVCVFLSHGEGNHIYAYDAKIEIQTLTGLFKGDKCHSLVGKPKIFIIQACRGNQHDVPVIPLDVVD
Target sequence (P55212 194-293 limits assumed): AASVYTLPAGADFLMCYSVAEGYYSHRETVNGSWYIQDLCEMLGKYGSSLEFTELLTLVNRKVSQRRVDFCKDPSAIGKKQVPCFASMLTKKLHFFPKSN
SIRT5 inh: SIRT5 desuccinylase inhibitors, primary screen, biochemical, fluorescence imaging, single point, set 5; NAD-dependent protein deacylase sirtuin-5, mitochondrial (Homo sapiens), Q9NXA8; Purified SirT5, succinyl-peptide AMC, trypsin-coupled fluorescence; inhibition, % at 15 µM; 330,000 compounds, 1.1% hits; in the data active = inhibition above about 15%
Target sequence (Q9NXA8 whole entry, looked up): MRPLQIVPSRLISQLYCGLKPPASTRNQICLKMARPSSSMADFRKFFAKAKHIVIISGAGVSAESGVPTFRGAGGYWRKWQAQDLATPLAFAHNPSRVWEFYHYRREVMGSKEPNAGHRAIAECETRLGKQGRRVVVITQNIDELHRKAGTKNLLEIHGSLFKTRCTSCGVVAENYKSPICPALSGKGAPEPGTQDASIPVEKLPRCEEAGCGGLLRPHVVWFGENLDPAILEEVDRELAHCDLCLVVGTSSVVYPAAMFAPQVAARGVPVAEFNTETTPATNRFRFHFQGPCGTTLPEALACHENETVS
PfHsp90 set2: growth inhibition of PfHsp90-expressing yeast, primary screen, antimalarial PfHsp90 inhibitor project, S. cerevisiae, BacTiter-Glo luminescence, single point, set 2. inhibition, % at 9.4 µM. AID 504621, 2011. BacTiter-Glo ATP, 48 h; yeast lacking PDR1 and PDR3 efflux regulators. 310,000 compounds, 0.32% hits;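 active = every replicate shows inhibition above about 80%, whatever the replicate mean, limit read from the data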
NSD2 HMT inh: NSD2 histone methyltransferase inhibitors, primary screen, biochemical, AlphaScreen, single concentration, set 2. Histone-lysine N-methyltransferase NSD2 (Homo sapiens), O96028. NSD2 peptide methylation, 120 min. inhibition, % at 12.5 µM. 310,000 compounds, 0.54% hits. AID 743445, 2014; in the data active = inhibition above about 50%
Each line names hits and unclear results; the compound was inactive in the other large screens; ! = not active in a repeat.

CCC(=O)N1C[C@H](C)[C@H](OC)CN(C)C(=O)c2ccc(NC(=O)c3ccc(F)cc3)cc2OC[C@@H]1C	none (no result: PfHsp90 set2, NSD2 HMT inh)
COc1ccc(S(=O)(=O)N(C)C[C@H]2OCCCC[C@H](C)Oc3ccc(NC(=O)Nc4ccc(F)cc4)cc3C(=O)N([C@H](C)CO)C[C@H]2C)cc1	SIRT5 inh 17! (no result: PfHsp90 set2, NSD2 HMT inh)
CC1=C/C(=N\Nc2ccccc2[N+](=O)[O-])CC(C)(C)C1	SIRT5 inh 19.4 (no result: ARNT-TACC3 inh)
CCC(=O)N(C)C[C@@H]1Oc2ncc(-c3ccc(F)cc3)cc2C(=O)N([C@@H](C)CO)C[C@@H]1C	SIRT5 inh 24 (no result: PfHsp90 set2, NSD2 HMT inh)
COc1ccc(S(=O)(=O)N(C)C[C@H]2OCCCC[C@@H](C)Oc3ccc(NS(=O)(=O)c4ccc(Cl)cc4)cc3C(=O)N([C@@H](C)CO)C[C@H]2C)cc1	SIRT5 inh 16 (no result: ARNT-TACC3 inh, PfHsp90 set2, NSD2 HMT inh)
CNC(=O)C[C@H]1C(=O)N(CCc2ccccc2)C[C@@H]1c1ccc(OC)cc1	none (no result: ARNT-TACC3 inh, PfHsp90 set2, NSD2 HMT inh)
Cc1[nH]c(=O)[nH]c(=O)c1/C=N/NC(=O)[C@H](C)N	ARNT-TACC3 inh 47
CC(C)NC(=O)Nc1ccc2c(c1)C(=O)N([C@H](C)CO)C[C@H](C)[C@H](CN(C)C(=O)Cc1ccccc1)OCCCC[C@H](C)O2	SIRT5 inh 19 (no result: PfHsp90 set2, NSD2 HMT inh)
CC1CCCC(C)N1/N=C/c1ccc(O)c(O)c1 (stereo unspecified)	NSD2 HMT inh 60
NC(=O)C1CCN(C2=C(Cl)C(=O)c3ccccc3C2=O)CC1	NSD2 HMT inh 88.0 (no result: CASP6 VEID inh, SIRT5 inh)
O=C(Nc1nc(-c2ccco2)c(-c2ccco2)s1)c1ccc(F)cc1F	none
CO[C@@H]1CN(C)C(=O)c2ccc(NC(=O)Nc3c(C)noc3C)cc2OC[C@@H](C)NC[C@@H]1C	none (no result: CASP6 VEID inh, PfHsp90 set2, NSD2 HMT inh)
CC(=NNC(=S)N1CC2CCC(CC2)C1)c1ccncn1	ARNT-TACC3 inh 58.4, PfHsp90 set2 111.4
O=C(O)/C=C/C(=O)Nc1ccc(Cc2ccc(NC(=O)/C=C/C(=O)O)cc2)cc1	SIRT5 inh 22
COc1cc(/C=C2\SC(=S)N(NC(=O)c3ccc(O)cc3)C2=O)ccc1O	none (no result: ARNT-TACC3 inh)
CCOc1cc(N2CCOCC2)c(OCC)cc1NS(=O)(=O)c1cc(NC(C)=O)ccc1OC	CASP6 VEID inh 37
C[C@H](CO)N1C[C@H](C)[C@H](CN(C)CC2CC2)Oc2ncc(C#CC3(O)CCCC3)cc2C1=O	SIRT5 inh 18.2 (no result: ARNT-TACC3 inh, PfHsp90 set2, NSD2 HMT inh)
CCC(=O)N[C@@H]1CC[C@@H](CCNC(=O)Nc2ccc(F)cc2)O[C@H]1CO	none (no result: PfHsp90 set2, NSD2 HMT inh)
O=C(O)c1c2c(nc3ccc(S(=O)(=O)N4CCC(C(=O)NCc5ccc(Cl)cc5)CC4)cc13)CCCC2	CASP6 VEID inh 64.5 (no result: ARNT-TACC3 inh)
COc1ccc(S(=O)(=O)N(C)C[C@@H]2Oc3c(NC(=O)c4ccncc4)cccc3C(=O)N([C@@H](C)CO)C[C@H]2C)cc1	SIRT5 inh 16.5 (no result: PfHsp90 set2, NSD2 HMT inh)
O=C(Nc1ccc2oc(-c3ccccc3Cl)nc2c1)c1ncn[nH]1	ARNT-TACC3 inh 50
Cc1noc(C)c1COC(=O)CCCNC(=O)c1ccc(Cl)cc1	none
C[C@@H]1CN([C@@H](C)CO)C(=O)c2cc(/C=C/c3ccccc3)cnc2O[C@@H]1CN(C)Cc1ccc2c(c1)OCO2	none (no result: PfHsp90 set2, NSD2 HMT inh)
C[C@@H]1CN([C@@H](C)CO)S(=O)(=O)c2ccc(C#CCC3CCCC3)cc2O[C@H]1CN(C)Cc1cccc(C(=O)O)c1	SIRT5 inh 17.1 (no result: PfHsp90 set2, NSD2 HMT inh)
Cc1noc(NS(=O)(=O)c2ccc(NC(=O)CSc3nnc4c(n3)[nH]c3ccccc34)cc2)c1C	ARNT-TACC3 inh 70.6 (no result: CASP6 VEID inh, SIRT5 inh)
S=C(NCCN1CCOCC1)N/N=C/c1ccccc1	none
C[C@H]1CN([C@@H](C)CO)C(=O)c2cc(NC(=O)Cn3cnnn3)ccc2O[C@@H]1CN(C)S(=O)(=O)c1ccc(F)cc1	SIRT5 inh 31.3 (no result: PfHsp90 set2, NSD2 HMT inh)
Cc1cc(C)cc(N(CC(=O)N2CCCCCC2)S(C)(=O)=O)c1	CASP6 VEID inh 36.4
O=C(NNC(=O)c1ccccn1)c1ccc(OC(F)F)cc1	ARNT-TACC3 inh 71
CO[C@H]1CN(C)C(=O)c2cc(NC(=O)c3nc4ccccc4s3)ccc2OC[C@H](C)N(Cc2cncnc2)C[C@@H]1C	SIRT5 inh 15 (no result: CASP6 VEID inh, PfHsp90 set2, NSD2 HMT inh)
CC(=O)Nc1ccc2c(c1)C(=O)N(C)[C@H]1CC[C@H](CC(=O)Nc3c(F)cccc3F)O[C@@H]1CO2	none (no result: ARNT-TACC3 inh, PfHsp90 set2, NSD2 HMT inh)
CS(=O)(=O)Nc1ccc2c(c1)[C@H]1C[C@@H](CC(=O)NCc3ccncc3)O[C@@H](CO)[C@H]1O2	none (no result: PfHsp90 set2, NSD2 HMT inh)
CC(CCC(C)C(C)(C)C)[C@@H]1CC[C@H]2C3C[C@H](OS(O)(=S)=S)[C@H]4C[C@H](OS(O)(=S)=S)[C@@H](OS(O)(=S)=S)C[C@]4(C)[C@H]3CC[C@]12C (stereo partly specified) (tested in a mixture with another compound)	ARNT-TACC3 inh 55, PfHsp90 set2 109 (no result: CASP6 VEID inh, SIRT5 inh, NSD2 HMT inh)
Cc1ccccc1/C=N/NC(=O)Cn1cnc([N+](=O)[O-])n1	none (no result: CASP6 VEID inh, SIRT5 inh)
COCC(=O)Nc1ccc2c(c1)C(=O)N(C)C[C@@H](OC)[C@@H](C)CN(CC1CC1)[C@H](C)CO2	none (no result: PfHsp90 set2, NSD2 HMT inh)
CO[C@@H]1CN(C)C(=O)c2cc(NS(=O)(=O)c3cn(C)cn3)ccc2OC[C@H](C)N(C)C[C@@H]1C	none (no result: CASP6 VEID inh, SIRT5 inh, PfHsp90 set2, NSD2 HMT inh)
CCC(=O)N(C)C[C@H]1Oc2ncc(C#CC3(O)CCCC3)cc2C(=O)N([C@@H](C)CO)C[C@H]1C	SIRT5 inh -2.7 (no result: PfHsp90 set2, NSD2 HMT inh)
Cc1noc(C)c1NC(=O)Nc1ccc2c(c1)C(=O)N([C@H](C)CO)C[C@@H](C)[C@@H](CN(C)C(=O)Nc1ccc(C(F)(F)F)cc1)O2	none (no result: PfHsp90 set2, NSD2 HMT inh)
O=C(NC1CCC1)[C@@H]1N[C@@H]2c3ccc(-c4cccc(F)c4)c(=O)n3C[C@@H]2[C@H]1CO	none (no result: PfHsp90 set2, NSD2 HMT inh)
CC/C(CC(=O)C(F)(F)F)=N\NC(=O)/C(C#N)=C/N(C)C	SIRT5 inh 18
CO[C@H]1CN(C)C(=O)c2cc(NC(C)=O)ccc2OC[C@@H](C)N(C(=O)C2CCCCC2)C[C@H]1C	none (no result: PfHsp90 set2, NSD2 HMT inh)
Cc1cc(C)cc(CSCC(=O)N/N=C/c2ccc(OCC(=O)NCc3ccco3)cc2)c1	SIRT5 inh 20
COC(=O)C[C@H]1CC[C@@H]2[C@@H](COc3ccc(NC(=O)c4cccc(F)c4)cc3C(=O)N2C)O1	none (no result: PfHsp90 set2, NSD2 HMT inh)
COc1ccc(N(C(=O)c2snc(C(N)=O)c2N)C(C(=O)NC2CCCC2)c2ccco2)c(OC)c1 (stereo unspecified)	CASP6 VEID inh 63
Cc1ccc(C(=O)Nc2ccsc2C(=O)O)cc1	none
Cc1cccc(OCC(=O)Nc2nnn(C)n2)c1C	none (no result: ARNT-TACC3 inh, CASP6 VEID inh, SIRT5 inh)
CCOC(=O)C1=C(C)N=c2sc(=Cc3cc(Cl)c(OCC(=O)O)c(OC)c3)c(=O)n2C1c1ccccc1Cl (stereo unspecified)	SIRT5 inh 24 (no result: ARNT-TACC3 inh, PfHsp90 set2, NSD2 HMT inh)
CCOC(=O)C1=C(c2ccccc2)N=c2s/c(=C\c3ccc(O)cc3)c(=O)n2C1c1cccs1 (stereo unspecified)	none
O=C(Nc1ccc(N2CCOCC2)c(Cl)c1)c1ncn[nH]1	ARNT-TACC3 inh 58 (no result: CASP6 VEID inh, SIRT5 inh)
COc1cc(-c2noc(C)c2/C=C/c2ccc(C(=O)O)cc2)cc(OC)c1OC	CASP6 VEID inh 35 (no result: NSD2 HMT inh)
C[C@H]1CN([C@@H](C)CO)C(=O)c2cccc(NC(=O)c3cnccn3)c2O[C@@H]1CN(C)C(=O)NC1CCCCC1	none (no result: PfHsp90 set2, NSD2 HMT inh)
